Data as given in PubChem BioAssay.

assay: COS7 lysate on small-molecule microarray, probe aHis, 635 nm (AID 1123); conditions: COS7 cell lysate, fluorescence, higher = more signal;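 further: z-score combines 667nm fluorescence intensity with signal-to-noise per printed compound spot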

Structure (SMILES) | composite z-score
COCC#Cc1ccc([C@@H]2N[C@H](C(=O)O)CC[C@H]2C)cc1 | -0.336
C#CCCCON=C1[C@H]2CCn3c(=O)n([C@@H](CC)c4ccccc4)c(=O)n3[C@H]2[C@H](O)[C@@H]2O[C@H]12 | 0.219
O=C1CCCC=C1C(O)C1CCCCC1 (stereo unspecified) | 0.181
C[C@@H](c1ccccc1)N1C(=O)[C@H]2[C@H]3[C@H](O)[C@H](O)CC(=NOC[C@@H](O)COCc4ccco4)[C@H]3CC[C@H]2C1=O | -0.795
CCOC(=O)[C@H](CC(C)C)NC(=O)CCC1CC(OC(=O)NCCc2ccc(F)cc2)CC2(CCCC(COC(=O)NCc3cccc4ccccc34)O2)O1 (stereo partly specified) | 0.96
COC(=O)[C@H](C)NC(=O)CCC1CC(OC(=O)NCCc2ccc(F)cc2)CC2(CCCC(COC(=O)NCCc3ccccc3OC)O2)O1 (stereo partly specified) | 1.25
CCOC(=O)CCN1C(=O)[C@H]2[C@H]3[C@H](O)[C@H](O)CC(=NOCC(C)C)[C@@H]3CC[C@H]2C1=O | -0.934
CC[C@@H](c1ccccc1)n1c(=O)n2n(c1=O)[C@H]1[C@H](O)[C@@H]3O[C@@H]3C(=NOCc3ccccc3)[C@H]1CC2 | 0.423
COc1ccc(O[C@H]2C=C[C@@H](c3ccccc3)O[C@@H]2CON=C(C)CCN2CCCc3nc(C)c(C)cc32)cc1 | 0.896
COC(OC)[C@@H](C)[C@H](OC)[C@@H](C)[C@H](OC)c1ccccc1 | -0.729
CC(CCN1CCc2nc(-c3ccccc3)c(-c3ccccc3)cc2C1)=NO[C@@H](C)c1cc(-c2c(C)cc(C)cc2C)no1 | 0.157
CO[C@H]1COC(=O)CCC[C@H](C)[C@H](OC)COC(=O)CC=C[C@@H]1C | -1.17
COC(=O)[C@H](CCSC)NC(=O)CC=C[C@@H](C)CO | 1.42
C[C@H]1CC[C@@H](C(=O)O)N[C@@H]1c1cccc(N2CCCC2=O)c1 | -0.101
C#CCCCON=C1C[C@@H](O)[C@@H](O)[C@@H]2[C@@H]3C(=O)N([C@@H](C)c4ccccc4)C(=O)[C@@H]3CC[C@@H]12 | 0.0072
COC(=O)[C@H](C)NC(=O)CCC1CC(OC(=O)NCc2ccc3c(c2)OCO3)CC2(CCCC(COC(=O)NCc3ccccc3)O2)O1 (stereo partly specified) | 0.849
CCOC(=O)CCN1C(=O)[C@H]2[C@H]3[C@H](O)[C@H](O)CC(=NNC(=O)OCC)[C@H]3CC[C@H]2C1=O | 0.294
CC(C)(C)N1C(=O)[C@H]2[C@@H]3C(=CC[C@H]2C1=O)C(=O)[C@H]1O[C@H]1[C@H]3O | -0.511

Structure (SMILES) | composite z-score
O=C1[C@H]2[C@H]3[C@H](O)[C@H](O)CC(=NO[C@@H]4O[C@H](CO)[C@@H](O)[C@H](O)[C@H]4O)[C@@H]3CC[C@H]2C(=O)N1C1CCCCC1 | 0.139
COc1ccc(COC(=O)NN=C2C[C@@H](O)[C@@H](O)[C@@H]3[C@@H]4C(=O)N([C@@H](C)c5ccccc5)C(=O)[C@@H]4CC[C@@H]23)cc1 | -0.211
COc1ccc(COC(=O)NN=C2C[C@@H](O)[C@@H](O)[C@@H]3[C@@H]4C(=O)N(Cc5ccccc5)C(=O)[C@@H]4CC[C@@H]23)cc1 | 0.275
CC(C)[C@@H](OCc1ccccc1)[C@H](C)C=NO[C@@H](C)c1cn([C@H](CO)Cc2ccccc2)nn1 | -0.205
CCOC(=O)[C@H](Cc1ccccc1)NC(=O)CCC1CC(OC(=O)NCc2ccc3c(c2)OCO3)CC2(CCCC(COC(=O)NCCOc3ccccc3)O2)O1 (stereo partly specified) | 1.52
COC(=O)[C@H](C)NC(=O)CCC1CC(OC(=O)NCc2ccc3c(c2)OCO3)CC2(CCCC(COC(=O)NCCCN3CCCC3=O)O2)O1 (stereo partly specified) | 0.639
O=C(NN=C1C[C@@H](O)[C@@H](O)[C@@H]2[C@@H]3C(=O)N(Cc4ccc5c(c4)OCO5)C(=O)[C@@H]3CC[C@@H]12)OCc1ccccc1 | -0.357
CCN1C(=O)[C@H]2[C@H]3[C@H](O)[C@H](O)CC(=NOCC[C@@H]4C=C[C@H](OC(C)=O)[C@@H](COC(C)=O)O4)[C@@H]3CC[C@H]2C1=O | 0.305
COC(=O)[C@H](C)NC(=O)CCC1CC(OC(=O)NCc2ccc3c(c2)OCO3)CC2(CCCC(COC(=O)NCCC(C)C)O2)O1 (stereo partly specified) | 0.891
CO[C@H]1COC(=O)CC=C[C@H](C)[C@H](OC)COC(=O)[C@@H](C)NC(=O)CC=C[C@@H]1C | 1.95
O=C1C=C[C@@H](O)[C@@H]2[C@@H]3C(=O)N(Cc4ccccc4)C(=O)[C@@H]3CC[C@@H]12 | 0.556
CCOC(=O)[C@H](Cc1ccccc1)NC(=O)CCC1CC(OC(=O)NCc2ccc3c(c2)OCO3)CC2(CCCC(COC(=O)NCCc3ccc(Cl)cc3)O2)O1 (stereo partly specified) | 0.454
COc1ccc(-c2cnnc(CCCn3ccnc3-c3ccccc3)n2)cc1 | 0.0412
CCOC(=O)NN=C1C[C@@H](O)[C@@H](O)[C@@H]2[C@@H]3C(=O)N(c4ccc(F)cc4F)C(=O)[C@@H]3CC[C@H]12 | 0.0971
C#CCCCON=C1C[C@@H](O)[C@@H](O)[C@@H]2[C@@H]3C(=O)N(CC)C(=O)[C@@H]3CC[C@H]12 | 1.35
C[C@H]1CC[C@@H](C(=O)O)N[C@@H]1c1ccc(C#Cc2ccccc2)cc1 | 0.803
COC(=O)[C@H](C)NC(=O)CCC1CC(OC(=O)NCc2cccc3ccccc23)CC2(CCCC(COC(=O)NCc3ccccc3)O2)O1 (stereo partly specified) | 0.763
CC(=O)OC[C@H]1O[C@H](CC=NOC[C@@H](O)[C@H]2O[C@@H]3OC(C)(C)O[C@@H]3[C@H]2O)C=C[C@@H]1OC(C)=O | 0.548
